From PubChem
SMN2 splice up: qHTS Assay for Enhancers of SMN2 Splice Variant Expression. Potency, µM (titrated, usually from 46.1 µM), most hits filed as activators. HEK293 SMN2-luciferase splicing reporter, luminescence, 30-36 h. 2.8% of 210,000 active; further: nearly all actives have a fitted effect of over 55% in size
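HEK293 cells carry an SMN2 […]–luciferase reporter in which exon 7 inclusion puts luciferase in frame. Cells were plated 10-12 h before compound addition, then incubated 30-36 h at 37C. ONE-Glo luminescence was read; sodium butyrate at 4.5 mM final served as control.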
Rab9 prom act: qHTS Assay for Rab9 Promoter Activators; Potency, µM (series often up to 9.22 µM), most hits filed as activators; AID 485297, 2010; 2.8% of 320,000 active; Huh7 Rab9 promoter-luciferase reporter, luminescence, 24 h; further: nearly all actives have a fitted effect of over 60% in size
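Luminescence from Amplite-detected luciferase (10 minutes, ambient) reports Rab9 promoter activation. Before that, stable Rab9-luciferase Huh7 cells (1500/well, reduced-serum OP-MEM I plus 10% FBS) were exposed to compound for 24 hours at 37C.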
ELG1 DNA repair: qHTS screen for small molecules that inhibit ELG1-dependent DNA repair in human embryonic kidney (HEK293T) cells expressing luciferase-tagged ELG1. 2.3% of 330,000 active. AID 504467, 2011. HEK293T ELG1-luciferase reporter, luminescence, 16 h; DNA damage induced by 5-fluorouridine. Potency, µM (top dose mostly 46.1 µM), hits mostly inhibitors; further: nearly all actives have a fitted effect of over 55% in size
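In this reporter screen, reduction of luminescence relative to DMSO vehicle indicated activity. Compounds and 5-fluorouridine were added together to 2,000 cells per well, incubated for 16 hr at 37 °C, then developed with ONE-Glo.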
ELG1 genotoxic: qHTS screen for small molecules that induce genotoxicity in human embryonic kidney (HEK293T) cells expressing luciferase-tagged ELG1 | Potency, µM (series often up to 46 µM), actives largely listed as activators | HEK293T ELG1-luciferase reporter, luminescence, 16 h | 1.3% of 330,000 active | AID 504466, 2011; further: nearly all actives have a fitted effect of over 60% in size
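HEK293T cells expressing luciferase-tagged ELG1 were exposed to compound or DMSO vehicle for 16 hr at 37 °C and 5% CO2. Luciferase activity was then measured with ONE-Glo after 30 min at room temperature.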
NPC1 promoter act: qHTS Assay for NPC1 Promoter Activators; 2.4% of 320,000 active; Huh7 NPC1 promoter luciferase reporter, 24 h; Potency, µM (top dose mostly 9.22 µM), actives largely listed as activators; further: nearly all actives have a fitted effect of over 60% in size
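Luminescence read-out of NPC1 promoter-driven luciferase in stably transfected Huh7 cells; compounds delivered in DMSO and left 24 h at 37C, 5% CO2, qHTS titration format.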
FLuc modulator: qHTS profiling assay for firefly luciferase inhibitor/activator using purifed enzyme and Km concentrations of substrates (counterscreen for miR-21 project). Luciferin 4-monooxygenase (Photinus pyralis), P08659. purified FLuc, Km substrates, luminescence inhibition. Potency, µM (series often up to 57.5 µM), hits mostly inhibitors. 6.9% of 360,000 active. AID 588342, 2011; further: nearly all actives have a fitted effect of over 55% in size
Target sequence (P08659 whole entry, looked up): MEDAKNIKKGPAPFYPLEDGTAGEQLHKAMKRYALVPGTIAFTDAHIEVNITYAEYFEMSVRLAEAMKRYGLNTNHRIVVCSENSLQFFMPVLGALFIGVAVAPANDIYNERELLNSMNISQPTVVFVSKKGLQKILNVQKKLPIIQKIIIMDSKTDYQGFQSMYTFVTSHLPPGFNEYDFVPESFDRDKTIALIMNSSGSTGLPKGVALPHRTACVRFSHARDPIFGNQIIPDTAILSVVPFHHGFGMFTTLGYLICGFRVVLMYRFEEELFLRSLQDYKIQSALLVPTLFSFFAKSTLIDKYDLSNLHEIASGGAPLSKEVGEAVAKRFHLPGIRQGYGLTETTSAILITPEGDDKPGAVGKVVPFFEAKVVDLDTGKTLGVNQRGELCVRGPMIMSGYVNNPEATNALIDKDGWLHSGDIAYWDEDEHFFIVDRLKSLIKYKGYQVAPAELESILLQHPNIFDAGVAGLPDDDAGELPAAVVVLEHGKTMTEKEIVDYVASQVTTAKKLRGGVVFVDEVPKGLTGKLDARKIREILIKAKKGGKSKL
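Purified P. pyralis luciferase, 10 nM final, with Km-level 10 uM D-luciferin and 10 uM ATP in 50 mM Tris acetate pH 7.5, 10 mM Mg acetate, 0.01% Tween-20, 0.05% BSA; 6-point qHTS titration about 60 µM downward; luminescence read.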
Numbers stand for hits; . = inactive; ? = inconclusive; / = not tested or not shown; [ ] = remark or other dose. In the library only some 9.2% were active in any assay of this set; here they are far more common. The call rests on the fitted dose curve; in most records, active means well fitted curve in the direction sought with a large enough effect; inconclusive means small, poorly fitted or top-dose-only effect, or another doubt; inactive means no such curve, though single readings can be large; an effect the other way counts as inactive or inconclusive.

SMILES	SMN2 splice up	Rab9 prom act	ELG1 DNA repair	ELG1 genotoxic	NPC1 promoter act	FLuc modulator
CCN(Cc1ccccc1)S(=O)(=O)c1cc(C(=O)NC(C)C2CC3CCC2C3)ccc1OC (stereo not drawn)	.	.	6.5µM	.	.	.
Cc1ccc(NC(=O)CCC(=O)c2cccs2)c(Br)c1	/	3.55µM	?	?	?	?
Fc1ccccc1-c1nc(-c2ccncc2)no1	/	1.8µM	?	?	1.8µM	8.5µM
Cc1ccc(S(=O)(=O)NCC(=O)OCC(=O)NCc2ccc3c(c2)OCO3)cc1	/	.	.	.	.	.
Cc1cc(N)n2ncc(-c3ccc(Cl)cc3)c2n1	.	3.16µM	?	?	2.82µM	13.5µM
CNS(=O)(=O)c1cccc(C(=O)NCC(C)(C)N2CCCCC2)c1	/	.	.	.	.	.
Cc1ccc(-c2csc3nc(SCC(N)=O)n(Cc4ccccc4)c(=O)c23)cc1	.	.	23µM	.	.	.
O=C(CCN1C(=O)S/C(=C\c2ccc(F)cc2)C1=O)Nc1ccc(C(=O)O)c(O)c1	/	.	?	.	?	2.1µM
COc1c(C)cccc1C(=O)Nc1ccc(N2CCOCC2)c(Cl)c1	11µM	3.2µM	?	8.2µM	1.6µM	6.7µM
C[C@]12CC[C@H](O)CC1=CC[C@H]1[C@@H]2CC[C@@]2(C)C(N(CCO)CCO)CC[C@@H]12 (stereo partly drawn)	.[9.22 µM]	/	/	/	/	/
Oc1c(C(c2ccccc2F)N2CCN(Cc3ccccc3)CC2)sc2nc(-c3ccco3)nn12 (stereo not drawn)	/	/	/	/	/	.
Cc1ccc(OCc2cc(C(=O)N(CCO)Cc3cccs3)no2)cc1C	/	3.5µM	?	?	4µM	27µM
CSC(=S)N/N=C/c1ccccc1	.	.	.	.	.	15µM
O=c1cc(O)n(Cc2ccc(F)cc2)c(=O)[nH]1	/	.	.	.	?	.
CCn1c(=O)c2sccc2n2c(CCC(=O)Nc3cc(C)cc(C)c3)nnc12	.	/	/	/	/	.
COc1cc(/C=N/N(C)c2ccccc2)cc(Cl)c1O	.	.	.	.	.	13µM
O=C(N/N=C/c1ccc(O)cc1)c1csc2ccccc12	.	.	?	.	.	15µM
CCN(c1ccccc1)c1ncnc2c1cnn2-c1ccc(OC)cc1	/	/	/	/	/	6.7µM
Cc1nn(C)c(C)c1NC(=O)c1ccc(Br)o1	/	.	.	.	.	.
O=C(c1cc(-c2ccccc2)on1)N1CCCc2ccccc21	/	?	?	?	.	24µM
Cc1nn2c(COc3ccc(NC(=O)c4ccccc4Cl)cc3)nnc2c2ccccc12	.	.	?	.	.	6µM
Cc1ccc(-c2cn3c(n2)sc2cc(C(=O)NCCC4=CCCCC4)ccc23)c(C)c1	/	/	/	/	/	.
COC(=O)[C@@]1(Cc2ccc(OC)cc2)[C@@H]2C(=CC(=O)[C@H]2CC(=O)C(=O)N(C)C)CN1C(=O)c1ccccc1	.	.	9.2µM	.	.	.
Cc1ccc(S(=O)(=O)Nc2ccc(O)c3cccnc23)cc1	/	.	18µM	.	.	.
Cc1ccc(-c2ccc(/C=N/NC(=O)c3ccccc3O)o2)cc1	/	.	?	.	.	?
SMILES	SMN2 splice up	Rab9 prom act	ELG1 DNA repair	ELG1 genotoxic	NPC1 promoter act	FLuc modulator
O=C(O)c1ccc(N/N=C/c2ccncc2)cc1	/	?	?	.	?	8.5µM
COc1ccc2[nH]cc(C=O)c2c1	.	.	.	.	.	.
N=C1S/C(=C\c2ccc(-c3ccccc3C(=O)O)o2)C(=O)N1c1ccc2c(c1)OCO2	/	.	.	.	.	9.5µM
CCOc1ccc(-n2c(=O)c3c4c(sc3n(Cc3cccc(Cl)c3)c2=O)CCCC4)cc1	.	/	/	/	/	.
CCOc1ccc(CCNC(=O)Cn2nnc(-c3ccccc3)n2)cc1OCC	.	/	/	/	/	.
O=C(Nc1nnc(C2CC2)s1)C1CCCCC1	/	.	?	.	.	.
Cc1cc2nc(-c3ccc(SCC(=O)Nc4ccc(S(=O)(=O)N5CCCC5)cc4)nc3)[nH]c2cc1C	13µM	2µM	?	?	2.5µM	0.3µM
COc1ccc(-c2csc(NC(=O)c3c(OC)cccc3OC)n2)cc1	/	.	.	.	.	.
CC(C)CCNC(=O)CN1C(=O)CCn2nc(-c3cn(C)c4ccccc34)cc21	/	/	/	/	/	.
CC(C)(C)OC(=O)NCCCC[C@H](NC(=O)c1nc[nH]c1C(=O)NC1CCN(C(=O)OC(C)(C)C)CC1)C(=O)OC(C)(C)C	/	.	16µM	.	.	.
CC1=NN(C(=O)COc2cc(C)ccc2C(C)C)C(O)(c2ccccc2)C1 (stereo not drawn)	/	.	21µM	.	.	.
O=C1c2ccccc2NC(c2cccc([N+](=O)[O-])c2)N1CCc1ccccc1 (stereo not drawn)	/	?	?	.	?	19µM
Fc1ccc([C@@H]2Nc3ccccc3[C@@H]3C=CC[C@@H]32)cc1	.	/	/	/	/	?
CCOC(=O)c1ccc(NC(=O)CC(C)n2nc(C)cc2C)cc1 (stereo not drawn)	/	/	/	/	/	.
O=C(Nc1ccc(-c2cn3ccccc3n2)cc1)c1ccc(Cl)cc1	?	.	.	.	?	.
CC(=O)Nc1ccc2c(c1)ncn2-c1ccccc1	/	1.41µM	?	20.6µM	2.82µM	10.7µM
CN=c1nc(-c2ccccc2)n(-c2ccccc2)s1	?	.	?	?	.	15µM
CN(C)c1oc(/C=C/c2ccc(F)cc2)nc1C#N	.	/	/	/	/	?
CC(C)(C)C(=O)/C=C(N)/C=C/c1ccccc1	.	.	?	?	?	12µM
CC1CC1c1ccc(/C=C(\C#N)C(=O)Nc2ccccc2Cl)o1 (stereo not drawn)	?	.	?	.	.	19µM
O=C(CNC(=O)c1cccc(Br)c1)NCCc1nc2ccccc2[nH]1	.	.	.	.	.	.
CC(C)c1ccc(N(CC(=O)NCc2ccco2)C(=O)CCC(=O)Nc2nccs2)cc1	/	.	.	.	.	.
CC(C)N(C(=O)CSc1nc2ccccc2n1Cc1ccc(F)cc1)C(C)C	.	.	18µM	.	.	.
O=C(N/N=C/c1ccc(-n2ccnc2)cc1)c1cccs1	/	?	?	?	?	12µM
Cc1ccc(-c2csc(Cc3nc(-c4ccc5c(c4)CCC(=O)N5)cs3)n2)cc1	/	.	.	.	.	?
C=CCNC(=O)c1ccccc1NC(=O)Nc1ccccc1	.	.	.	.	.	19µM
Cc1nn(-c2ccccc2)nc1C(=O)c1c(C)[nH]n(-c2ccccc2)c1=O	/	.	?	.	.	.
